Bioassay records from PubChem BioAssay.
HCMV inh = qHTS Assay for inhibitors of the human cytomegalovirus (HCMV). AID 1259415, 2018. activity change, negative = inhibition, % at 57.5 µM. 4.5% of 410,000 active. HFF cells, HCMV-luciferase reporter, 72 h; stronger effect = lower value; in the data active = activity change below about -60%; inconclusive = no clear call, values can overlap the other calls; inactive = above about -39%
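Luciferase read-out from HCMV-luciferase-infected HFFs (MOI 1 PFU/cell) 72 h post infection at 37C; compounds added after 16 h cell attachment; activity normalized between buffer-only basal and Salinomycin (10uM) inhibitor controls.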
Vaccinia mCherry = qHTS for Stage-Specific Inhibitors of Vaccinia Orthopoxvirus: mCherry Reporter Primary qHTS; Vaccinia virus mCherry reporter infection, fluorescence; Potency, µM (top dose mostly 36.5 µM), actives largely listed as inhibitors; 0.63% of 310,000 active; AID 720579, 2013; calls by dose curve; tested in A549 cells; note: nearly all actives have a fitted effect of over 35% in size
FMDV antiviral = High Throughput Screening for Foot and Mouth Disease Virus Antivirals. 1.2% of 410,000 active. FMDV antiviral cell-based qHTS. AID 1159524, 2015. Potency, µM (highest dose often 57.9 µM), usual class: inhibitors; calls by dose curve; tested in HEK293T cells; note: read-out not given here; nearly all actives have a fitted effect of over 45% in size
HCV inh = qHTS Assay for Inhibitors of Hepatitis C Virus (HCV); Huh7.5.1 HCVcc-Cre infection, luciferase reporter, 44 h; Potency, µM (doses to about 41.8 µM), hits mostly inhibitors; AID 651820, 2012; 3.4% of 340,000 active; active = well fitted inhibition curve with a large enough effect; inconclusive = small, poorly fitted or top-dose-only effect, or another doubt; inactive = no such curve, though single readings can be large or run the other way
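Antiviral activity was scored by luciferase reporter output from cells infected with HCVcc-Cre (~0.5 moi) in presence of compound, 44 h infection period, cells seeded 1,000/well 4 h prior.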
Vaccinia Venus = qHTS for Stage-Specific Inhibitors of Vaccinia Orthopoxvirus: Venus Reporter Primary qHTS. Vaccinia virus Venus reporter expression, fluorescence. Potency, µM (top dose mostly 36.5 µM), hits mostly inhibitors. 0.46% of 330,000 active. AID 720580, 2013; calls by dose curve; tested in A549 cells; note: nearly all actives have a fitted effect of over 30% in size
A number is an active result; - = inactive; ? = inconclusive; . = no result shown; + = active, no number; [ ] = dose if it differs, or a comment. This is a sample that favours compounds with a hit; in the whole collection about 7.3% have one here.

SMILES | HCMV inh | Vaccinia mCherry | FMDV antiviral | HCV inh | Vaccinia Venus
O=C([O-])c1ccccc1-[n+]1c(-c2ccccc2)cc(-c2ccccc2)cc1-c1ccccc1 | ? | - | ? | - | -
O=C(c1ccc2c(c1)N(Cc1ccc(Cl)cc1)C(=O)c1ccccc1S2=O)N1CCC(Cc2ccccc2)CC1 (stereo unspecified) | ? | ? | - | . | -
C(=C\c1ccco1)/c1nc2ccccc2[nH]1 | ? | - | - | - | ?
COc1ccc2[nH]c3c(c2c1)CCNC3=O | - | . | - | . | .
Cc1ccc(S(=O)(=O)Nc2ccc(NC(=O)CN3CCCCC3)c(Cl)c2)cc1 | -102.2 | . | - | - | .
Cc1ccccc1-n1c(/C=C/c2c(C)[nH]c3ccccc23)nc2ccccc2c1=O | ? | ? | ? | . | -[7.34 µM]
C=CCN1C[C@H](COC(=O)c2cccc(C)c2)Oc2cccc(F)c2S1(=O)=O | - | . | . | . | .
C[C@H]1CCC/C=C/C2C[C@H](O)CC2[C@H](O)/C=C/C(=O)O1 (stereo partly specified) | . | ? | - | ? | ?
COc1ccc(NC(=O)Cn2c(=O)n(-c3ccc(OC)c(OC)c3)c(=O)c3ccccc32)cc1 | - | - | - | . | -
CCCN1CCN(CCCNC(=O)c2cc3c(Cl)nc4ccccc4c3s2)CC1 | -80 | - | - | . | -
Cc1cccc(C)c1OCCCn1c(CCNC(=O)C2CCCCC2)nc2ccccc21 | - | - | - | . | -
O=C(/C=C/c1ccc(O)cc1)c1ccc(NC2=C(N3CCCCC3)C(=O)c3ccccc3C2=O)cc1 | -98.7 | 1.41µM | ? | 10µM | ?
Cc1nn(-c2ccccc2)c(OC(=O)c2ccccc2F)c1S(=O)(=O)c1ccccc1 | - | - | - | . | -
COC(=O)c1ccccc1NC(=O)CN1CCCCC1 | - | + | - | - | +
N=c1ccn(Cc2ccc(F)cc2)cc1 | ? | . | - | 4µM | .
Cc1ccccc1-[n+]1c(-c2ccccc2)cc(-c2ccccc2)cc1-c1ccccc1 | -96.2 | - | 10µM | ? | ?
N#C/C(=N\Nc1ccc(Cl)cc1)C(=O)c1ccsc1 | -63.9 | ? | - | ? | ?
O=c1c2ccccc2nc(/C=C/c2ccccc2F)n1-c1ccccc1O | -91.5 | . | ? | - | .
Cc1ccccc1-n1c(/C=C/c2ccc(N(C)C)cc2)nc2ccccc2c1=O | -82.2 | - | - | . | -
CCN(CC)c1ccc(/C=N/c2sc3c(c2C#N)C2CCN3CC2)c(O)c1 | . | - | - | 4.47µM | -
Cc1cc(C)cc(NS(=O)(=O)c2ccc(-c3cc(C)no3)cc2)c1 | -80 | - | - | . | ?
COc1ccccc1NC(=O)CN1CCC(n2nnc3cc(F)ccc32)CC1 | - | . | ? | ? | .
COc1cc([C@H]2NC(=O)C[C@H]2C(=O)OCc2ccccc2)ccc1OC(C)C | - | . | . | . | .
O=C(COc1ccccc1)NNC(=S)NC(=O)c1ccccc1 | - | . | - | - | .
COc1ccc([C@H]2C[C@H](O)[C@@H](n3cc(COC(=O)c4ccccc4)nn3)CN2CC2CCCCC2)cc1 | -89.6 | - | ? | . | ?
SMILES | HCMV inh | Vaccinia mCherry | FMDV antiviral | HCV inh | Vaccinia Venus
CC1CCN(CCCNC(=O)c2cc3c(Cl)nc4ccccc4c3s2)CC1 | -91 | . | - | 13µM | .
CCCCCCN1C[C@H](n2cc(COC(=O)c3ccccc3)nn2)[C@@H](O)C[C@@H]1c1ccc(OC)cc1 | - | - | - | . | -
CCCCCCCCCCOC(=O)Cn1c(COc2ccccc2OC)[n+](C)c2ccccc21 | ? | ? | ? | 14µM | 14µM
CCOC(=O)c1c(C)oc2c1c(C=NCC1CCCO1)c(O)c1ccccc12 (stereo unspecified) | - | - | - | - | -
COC(=O)CS(=O)(=O)c1nnc([C@H](Cc2ccccc2)NC(=O)OC(C)(C)C)o1 | - | - | 31.6µM | ? | -
CCN(CC)c1ccc(C=Nc2cc(C)ccc2C)c(O)c1 | - | - | - | - | -
CS(=O)(=O)Nc1ccc(-c2cnc3cccnn23)cc1 | -63.9 | - | - | . | -
N#Cc1ccccc1Cn1cc(C(=O)c2cccs2)c2ccccc21 | -80.7 | - | - | - | -
COc1cccc(NC(=S)N(CCCN2CCCC2)Cc2cccn2Cc2ccc(Cl)cc2)c1 | - | - | - | ? | -
CCOC(=O)c1nnn(-c2nonc2-n2cccc2)c1CCl | ? | . | 14µM | - | -
CC(C)c1ccccc1NC(=S)NC(C)c1ccccc1 (stereo unspecified) | -87.1 | ? | - | - | -
O=C(Nc1ccc2nc(SCC(=O)N3CCCc4ccccc43)sc2c1)c1ccccc1 | - | ? | - | . | ?
CCNc1ncc2nc(-c3cn(C)c4ccccc34)c(=O)n(-c3ccccc3)c2n1 | . | . | - | . | .
OC(CNC1CCCCC1)COCCOc1ccc(Br)cc1 (stereo unspecified) | - | - | ? | 7.9µM | -
Cc1cc(C)c(C(=O)N2CCCC(N3CCN(c4ccc(F)cc4)CC3)C2)o1 (stereo unspecified) | -69.0 | - | ? | ? | -
COc1cccc(NC(=O)Cn2c(=O)n(CC(=O)NCc3ccc(C)cc3)c(=O)c3sccc32)c1 | - | ? | - | . | ?
CC1CCCC(C)N1CCCNC(=O)c1ccc2nc(N3CCOCC3)sc2c1 (stereo unspecified) | - | - | - | - | -
Oc1ccc(/C=N/NC(=S)Nc2cccnc2)cc1O | - | - | ? | - | -
O=C(NCC1CCCO1)c1ccc2c(c1)N(Cc1ccccc1)C(=O)CS2 (stereo unspecified) | -74.2 | . | - | - | .
COc1ccccc1CNC(=O)CN(c1ccccc1OC)S(C)(=O)=O | - | - | - | . | -
CCCCCCN1C[C@H](n2cc(COC(=O)c3ccccc3)nn2)[C@@H](O)C[C@@H]1c1ccc(Cl)cc1 | ? | ? | ? | . | 10µM
COc1cc(/C=C/C(=O)c2ccccc2O)cc(OC)c1OC | - | - | 32µM | - | -
CC1CCC/C=C/C(=O)c2c(O)cc(O)cc2CC(=O)O1 (stereo unspecified) | -105 | 7.1µM | 32µM | - | ?
COc1ccccc1CCNC(=O)C(=O)NCC(c1ccco1)S(=O)(=O)c1ccc(F)cc1 (stereo unspecified) | - | - | - | . | -
Cc1nc2ccc(NC(=O)c3cccs3)cc2c(=O)n1Cc1ccc(Cl)cc1 | -98.4 | 11.2µM | . | ? | ?
O=C(Nc1ccccc1Cl)Nc1cccnc1Cl | -61.5 | - | - | ? | -
O=C1C(NS(=O)(=O)c2ccccc2)=C(N2CCN(c3ccc(F)cc3)CC2)C(=O)c2ccccc21 | - | 0.316µM | - | - | ?
CCOC(=O)C1=CCN(S(=O)(=O)c2ccc(Br)cc2)C1c1cccc(F)c1 (stereo unspecified) | - | . | . | . | .
COc1cc(NC(=O)c2ccc(Cl)cc2)c(OC)cc1NC(=O)CN1CCCCC1 | - | - | - | 7.94µM | -
